Experimental data as given in PubChem BioAssay AID1159580 (chemical genetic matrix, 2015).
Hit rate of the full screen: of about 5,500 compounds, about 2,000 (36%) were called active. Inconclusive results (about 18%) are left out. Cut-off read from the data, not from the text of the source: active = normalized growth mostly below about 0.91 (no sharp cut-off); inconclusive = no clear call, values can overlap the other calls; inactive = mostly above about 0.92. This is one part of the list.

Assay: chemical genetic growth profiling, strain panel (AID 1159580);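 note: tested at 20 µM; growth read once vehicle control cultures reached saturation at 30 °C; 1 = growth at the plate median or of vehicle wells; lower values mean less growth of the strain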
Details: S. cerevisiae deletion strains, growth OD
[1] = locus YHR030C, strain SLT2, hits give low values
[2] = locus YHR079C, strain IRE1, hits give low values
[3] = locus YJL095W, strain BCK1, hits give low values
[4] = locus YJR066W, strain TOR1, hits give low values
[5] = locus YLR113W, strain HOG1, hits give low values
[6] = locus YNL183C, strain NPR1, hits give low values
[7] = locus YOR231W, strain MKK1, hits give low values
[8] = locus YPL256C, strain CLN2, hits give low values

Measured: normalized growth

OC(CNCc1ccc(Cl)cc1)CO/N=C\C1=C(Cl)c2cc(Cl)ccc2OC1 (stereo not given)
inactive: locus YAR019C, strain CDC15, hits give low values 0.962 | locus YBL105C, strain PKC1, hits give low values 0.981 | locus YBR135W, strain CKS1, hits give low values 0.981 | locus YBR136W, strain MEC1, hits give low values 0.957 | locus YBR160W, strain CDC28, hits give low values 0.988 | locus YDL017W, strain CDC7, hits give low values 0.986 | locus YDL028C, strain MPS1, hits give low values 0.975 | locus YDL101C, strain DUN1, hits give low values 0.987 | locus YDL108W, strain KIN28, hits give low values 0.967 | locus YDL132W, strain cdc53, hits give low values 0.979 | locus YDL214C, strain PRR2, hits give low values 0.925 | locus YDR052C, strain DBF4, hits give low values 0.989 | locus YDR054C, strain cdc34, hits give low values 0.98 | locus YDR226W, strain ADK1, hits give low values 0.97 | locus YDR477W, strain SNF1, hits give low values 0.974 | locus YER123W, strain YCK3, hits give low values 0.867 | locus YER133W, strain GLC7, hits give low values 0.933 | locus YFL009W, strain cdc4, hits give low values 0.976 | locus YFL029C, strain CAK1, hits give low values 0.963 | locus YFR003C, strain YPI1, hits give low values 0.981 | locus YFR019W, strain FAB1, hits give low values 0.921 | locus YFR028C, strain CDC14, hits give low values 0.96 | locus YGR040W, strain KSS1, hits give low values 0.97 | locus YGR052W, strain FMP48, hits give low values 1 | locus YGR092W, strain DBF2, hits give low values 0.928 | [1] 0.871 | [2] 0.931 | locus YHR082C, strain KSP1, hits give low values 0.966 | locus YHR205W, strain SCH9, hits give low values 0.949 | locus YIL147C, strain SLN1, hits give low values 0.969 | [3] 0.915 | locus YJL128C, strain PBS2, hits give low values 0.933 | locus YJL157C, strain FAR1, hits give low values 0.971 | locus YJR016C, strain ILV3, hits give low values 0.991 | locus YJR066W, strain TOR1 (second series), hits give low values 1 | [4] 0.944 | locus YKL048C, strain ELM1, hits give low values 0.931 | locus YKL067W, strain YNK1, hits give low values 0.937 | locus YKL101W, strain HSL1, hits give low values 0.923 | locus YKL193C, strain SDS22, hits give low values 0.981 | locus YKL203C, strain TOR2, hits give low values 0.983 | [5] 0.87 | locus YLR133W, strain CKI1, hits give low values 0.96 | locus YLR403W, strain SFP1, hits give low values 0.996 | locus YML070W, strain DAK1, hits give low values 0.924 | locus YMR001C, strain CDC5, hits give low values 0.985 | locus YMR205C, strain PFK2 (second series), hits give low values 0.949 | locus YMR277W, strain FCP1, hits give low values 0.981 | locus YNL006W, strain LST8, hits give low values 0.99 | locus YNL020C, strain ARK1, hits give low values 0.963 | locus YNL161W, strain CBK1, hits give low values 0.983 | [6] 0.932 | locus YNL207W, strain RIO2, hits give low values 0.97 | locus YNL222W, strain SSU72, hits give low values 0.979 | locus YNL307C, strain MCK1 (second series), hits give low values 0.934 | locus YOL078W, strain AVO1, hits give low values 0.984 | locus YOL136C, strain PFK27, hits give low values 0.921 | locus YOR061W, strain CKA2, hits give low values 0.969 | locus YOR119C, strain RIO1, hits give low values 0.957 | [7] 0.918 | locus YOR329C, strain SCD5, hits give low values 0.977 | locus YPL031C, strain PHO85, hits give low values 0.975 | locus YPL153C, strain RAD53, hits give low values 0.984 | locus YPL204W, strain HRR25, hits give low values 0.994 | locus YPL209C, strain IPL1, hits give low values 0.981 | [8] 0.864 | locus YPR025C, strain CCL1, hits give low values 0.981 | locus YPR106W, strain ISR1, hits give low values 0.963 | locus YPR111W, strain DBF20, hits give low values 0.962 | strain NNK1, hits give low values 0.959 | strain TSCII, hits give low values 0.979

CC1(C)CCC2=C(O1)c1ccccc1C(=O)C2=O
inactive: locus YAL040C, strain CLN3, hits give low values 1.02 | locus YER002W, strain NOP16, hits give low values 1 | locus YGR078C, strain PAC10, hits give low values 0.977 | locus YMR263W, strain SAP30, hits give low values 0.956 | locus YNL175C, strain NOP13, hits give low values 0.973 | locus YNL197C, strain WHI3, hits give low values 0.926 | locus YNL224C, strain SQS1, hits give low values 1 | locus YOR083W, strain WHI5 (second series), hits give low values 0.938
active: locus YAL013W, strain DEP1, hits give low values 0.879 | locus YCL061C, strain MRC1 (second series), hits give low values 0.876 | locus YDR150W, strain NUM1, hits give low values 0.857 | locus YDR363W, strain ESC2, hits give low values 0.706 | locus YPL055C, strain LGE1, hits give low values 0.769 | locus YPL241C, strain CIN2, hits give low values 0.861

C=C(NC(=O)C(=C)NC(=O)c1csc(C2=NC3c4csc(n4)C4NC(=O)c5csc(n5)C(C(C)(O)C(C)O)NC(=O)C5CSC(=N5)C(=CC)NC(=O)C(C(C)O)NC(=O)c5csc(n5)C3(CC2)NC(=O)C(C)NC(=O)C(=C)NC(=O)C(C)NC(=O)C(C(C)CC)NC2C=Cc3c(C(C)O)cc(nc3C2O)C(=O)OC4C)n1)C(N)=O (stereo not given)
inactive: locus YAL021C, strain ccr4, hits give low values 1.01 | locus YAL026C, strain drs2, hits give low values 1.01 | locus YAL030W, strain snc1, hits give low values 1.01 | locus YBL061C, strain skt5, hits give low values 1 | locus YBR009C, strain hhf1, hits give low values 1 | locus YBR023C, strain chs3, hits give low values 1.01 | locus YBR171W, strain sec66, hits give low values 1.02 | locus YBR231C, strain swc5, hits give low values 1.01 | locus YBR279W, strain paf1, hits give low values 0.986 | locus YCL011C, strain gbp2, hits give low values 1 | locus YCL016C, strain dcc1, hits give low values 1.02 | locus YCL061C, strain MRC1, hits give low values 1.01 | locus YCL069W, strain vba3, hits give low values 1.01 | locus YCR088W, strain abp1, hits give low values 1.02 | locus YDL005C, strain med2, hits give low values 0.993 | locus YDL040C, strain nat1, hits give low values 0.993 | locus YDR001C, strain nth1, hits give low values 1.01 | locus YDR069C, strain doa4, hits give low values 1.01 | locus YDR137W, strain rgp1, hits give low values 1.04 | locus YDR159W, strain sac3, hits give low values 1 | locus YDR195W, strain ref2 1.01 | locus YDR297W, strain sur2, hits give low values 1 | locus YDR334W, strain swr1, hits give low values 1.02 | locus YDR335W, strain msn5, hits give low values 0.991 | locus YDR392W, strain spt3, hits give low values 1.01 | locus YEL003W, strain gim4, hits give low values 1.01 | locus YEL037C, strain rad23, hits give low values 1 | locus YEL061C, strain CIN8 (second series), hits give low values 1.02 | locus YER015W, strain faa2, hits give low values 0.993 | locus YER016W, strain bim1, hits give low values 1 | locus YER111C, strain swi4, hits give low values 1.03 | locus YER155C, strain BEM2 (second series), hits give low values 1.06 | locus YFR010W, strain ubp6, hits give low values 1.01 | locus YGL167C, strain pmr1, hits give low values 1.01 | locus YGL173C, strain kem1, hits give low values 1.01 | locus YGL227W, strain vid30, hits give low values 0.989 | locus YGL240W, strain doc1, hits give low values 1.01 | locus YGL253W, strain hxk2, hits give low values 1.01 | locus YHR013C, strain ard1, hits give low values 1.03 | locus YHR027C, strain rpn1, hits give low values 1.01 | [1] 0.979 | [2] 0.99 | locus YHR142W, strain chs7, hits give low values 1.03 | locus YJL092W, strain hpr5, hits give low values 1.01 | locus YJL095W, strain BCK1 (second series), hits give low values 1.01 | [3] 0.981 | locus YJL115W, strain asf1, hits give low values 1.01 | locus YJL129C, strain trk1, hits give low values 1 | locus YJL154C, strain vps35, hits give low values 1.02 | locus YJL164C, strain tpk1, hits give low values 1.01 | locus YJL166W, strain qcr8, hits give low values 1.02 | locus YJL187C, strain SWE1, hits give low values 1.01 | [4] 0.968 | locus YKL160W, strain elf1, hits give low values 1.02 | locus YKR026C, strain gcn3, hits give low values 0.997 | locus YKR091W, strain srl3, hits give low values 0.984 | locus YLL001W, strain dnm1, hits give low values 1.02 | locus YLL026W, hits give low values 0.995 | locus YLL041C, strain sdh2, hits give low values 1.01 | locus YLR027C, strain aat2, hits give low values 0.999 | [5] 0.987 | locus YLR221C, strain rsa3, hits give low values 0.994 | locus YLR258W, strain gsy2, hits give low values 1.02 | locus YLR262C, strain YPT6 (second series), hits give low values 1.04 | locus YLR320W, strain mms22, hits give low values 1.02 | locus YLR342W, strain FKS1, hits give low values 1.02 | locus YLR357W, strain rsc2, hits give low values 0.969 | locus YLR370C, strain arc18, hits give low values 1 | locus YLR384C, strain iki3, hits give low values 1.01 | locus YML120C, strain ndi1, hits give low values 1 | locus YMR058W, strain fet3, hits give low values 1 | locus YMR125W, strain sto1, hits give low values 1.01 | locus YMR129W, hits give low values 0.999 | locus YMR205C, strain PFK2, hits give low values 1.01 | locus YMR231W, strain pep5, hits give low values 0.983 | locus YNL071W, strain lat1, hits give low values 1.01 | [6] 0.971 | locus YNL209W, strain ssb2, hits give low values 1 | locus YNL248C, strain rpa49, hits give low values 0.994 | locus YNL322C, strain KRE1 (second series), hits give low values 1.02 | locus YNR049C, strain mso1, hits give low values 1.01 | locus YOR001W, strain rrp6, hits give low values 1.02 | locus YOR070C, strain gyp1, hits give low values 1.01 | locus YOR080W, strain dia2, hits give low values 1.02 | locus YOR083W, strain WHI5, hits give low values 1.01 | locus YOR106W, strain vam3, hits give low values 1.03 | [7] 0.981 | locus YOR265W, strain rbl2, hits give low values 1.02 | locus YOR270C, strain vph1, hits give low values 1 | locus YOR290C, strain snf2, hits give low values 1.01 | locus YPL051W, strain arl3, hits give low values 1.01 | locus YPL078C, strain atp4, hits give low values 1.01 | locus YPL106C, strain sse1, hits give low values 0.982 | locus YPL240C, strain hsp82, hits give low values 0.997 | [8] 0.979
